Measurements published in PubChem BioAssay.
Where “and” joins values, the source holds several entries; their conditions need not be identical. Equal entries are not always repeated. Calls of active or inactive are those of the source.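 The calls were made as follows, unless noted: active = compounds whose cell count with miR-34 switched on is under 0.7 times the count with it off; inactive = the rest.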

Tests used:
[1] = liver-stage malaria parasite growth inhibition, primary screen, cell-based, HepG2, luciferase luminescence, HepG2 viability (AID 624349; in the data active = parasite load remaining mostly below about 12%, no sharp cut-off; inactive = mostly above about 10%;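 also: 100% = mean of DMSO negative control wells on the same plate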); conditions: P. berghei liver stage in HepG2, luciferase luminescence, concentration not given here; parasite load remaining: stronger effect = lower value; viability: measured here: HepG2 viability without parasites
[2] = stimulators of nuclear beta-catenin in C2C12, primary screen, imaging, WNT3A-conditioned medium, mouse C2C12, NPC library (AID 1117326; in the data active = nuclear beta-catenin stimulation mostly above about 4.2%, no sharp cut-off; inactive = mostly below about 10%); conditions: stronger effect = higher value
[3] = stimulators of insulin release from INS-1E, primary screen, cell-based, 5 mM glucose, NPC library (AID 1117329;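 active = compound raises insulin release from rat beta cells at 5 mM glucose, no numeric limit stated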); conditions: rat INS-1E insulin secretion, at 10 µM, stronger effect = higher value
[4] = growth inhibition of GSK3B-pretreated HCT116 cells – cell-based, CellTiter-Glo, 0.2 to 20 µM (AID 1117336;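 active = compounds lowering colon cancer cell viability after pretreatment blocking the GSK3B kinase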); conditions: HCT116 viability after GSK3B inhibitor, at 20 µM, stronger effect = higher value
[5] = inhibition of endothelial tube formation, primary screen, imaging, VEGF stimulated, CD31 staining, tube area, NPC library (AID 1117340;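 active = compound that reduces growth-factor-driven endothelial tube area in a mixed cell culture, no cutoff stated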); conditions: VEGF-stimulated ADSC/ECFC co-culture, at 10 µM, stronger effect = higher value
[6] = glucagon-like peptide 1 release enhancers, primary assay, NCI-H716 cell line, NPC library (AID 1117341;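 active = compound raises GLP1 secretion from the human gut endocrine cells, with no numeric limit stated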); conditions: NCI-H716 cells, at 10 µM, stronger effect = higher value
[7] = HCT116 colon cancer cell growth inhibition, primary screen, CellTiter-Glo luminescence, NPC library (AID 1117342;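 active = compounds that lower survival of HCT116 colon cancer cells in the luminescence readout, no numeric limit stated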); conditions: at 20 µM (top of the series)
[8] = CellTiter-Glo luminescent readout of SW480 viability loss, NPC library primary (AID 1117343;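 active = compounds that lower viability of the colon cancer cells in the luminescence readout, with no numeric limit stated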); conditions: CellTiter-Glo luminescence; at 20 µM (top of the series) unless noted
[9] = decreased DLD-1 cellular survival, CellTiter-Glo luminescent readout, NPC compound collection, primary HTS (AID 1117346;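 active = compounds that lower survival of DLD-1 colon cancer cells in the luminescence readout, no cutoff given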); conditions: DLD-1 viability, CellTiter-Glo luminescence; at 20 µM (top of the series)
[10] = differential killing of epithelial or mesenchymal cells, primary screen, imaging, PC-3E GFP, TEM4-18 mCherry, co-culture (AID 1345086;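 active = compounds killing one labelled cell type while sparing the other, by normalised counts and ratio limits, not self-fluorescent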;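 as to all read-outs here: cells exposed to compound for 72 h before imaging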;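 as to red/green cell ratio (normalised): normalised mesenchymal count divided by normalised epithelial count so high means epithelial killing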); conditions: imaging cell counts, at 1 µM; for red/green cell ratio (normalised): actives lie on both sides, counts scaled to control wells, 1 = unselective
[11] = sensitizers of A549 cells to miR-34 induction, primary screen, imaging, A549 dox-inducible miR-34, nuclei and caspase counts (AID 1347080); conditions: A549 miR-34 inducible, Hoechst nuclei count, 48 h
[12] = survival rescue of mitochondrial mutant cells in low glucose, primary screen, MELAS cybrids, Rieske KO mouse fibroblasts, CellTiter-Glo (AID 1508586;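 active = mean z-score across replicates of 1.96 or higher in either the MELAS or the Rieske mutant cell line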;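 also: z relative to plate mean and SD of compound and empty wells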)
[13] = molecular target: NAD(+) hydrolase SARM1 (Homo sapiens) (UniProt Q6SZW1); assay: SARM1 TIR NADase inhibitors, cell lysate, NAD-Glo luminescence (AID 1508614;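 active = compound whose remaining NAD level is above about 45 nM, limit read from the data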;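 also: higher remaining NAD means stronger inhibition of SARM1 NADase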); conditions: SAM-TIR HEK293T lysate NADase, at 1 µM, stronger effect = higher value
Chain of NAD(+) hydrolase SARM1 (Homo sapiens) (Q6SZW1 whole entry, looked up): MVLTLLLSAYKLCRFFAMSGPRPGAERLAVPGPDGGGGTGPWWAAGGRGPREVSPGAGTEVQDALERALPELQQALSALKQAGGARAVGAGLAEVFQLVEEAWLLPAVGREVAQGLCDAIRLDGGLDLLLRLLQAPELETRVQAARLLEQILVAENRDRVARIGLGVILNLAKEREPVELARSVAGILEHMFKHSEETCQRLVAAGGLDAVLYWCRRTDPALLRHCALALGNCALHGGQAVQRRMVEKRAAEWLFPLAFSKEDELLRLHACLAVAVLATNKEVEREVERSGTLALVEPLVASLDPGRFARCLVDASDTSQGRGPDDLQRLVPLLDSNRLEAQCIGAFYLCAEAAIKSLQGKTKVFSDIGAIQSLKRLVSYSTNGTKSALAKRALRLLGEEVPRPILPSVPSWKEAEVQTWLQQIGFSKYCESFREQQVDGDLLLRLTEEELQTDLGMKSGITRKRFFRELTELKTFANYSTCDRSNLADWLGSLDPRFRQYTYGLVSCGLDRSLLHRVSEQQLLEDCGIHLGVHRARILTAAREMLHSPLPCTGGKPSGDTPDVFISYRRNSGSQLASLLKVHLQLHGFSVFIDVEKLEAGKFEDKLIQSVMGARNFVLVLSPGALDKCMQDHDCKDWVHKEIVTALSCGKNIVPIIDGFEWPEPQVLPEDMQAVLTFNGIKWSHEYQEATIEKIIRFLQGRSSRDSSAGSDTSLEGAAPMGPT

[14] = hESC survival regulators, cell-based (AID 493140; call rule not given here;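 also: cells exposed to compounds for four days before counting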); conditions: human embryonic stem cell survival screen; stronger effect = higher value
[15] = measured here: epithelial PC-3E GFP cell survival
[16] = measured here: mesenchymal TEM4-18 mCherry cell survival
[17] = stronger effect = lower value, cell number ratio, induced over uninduced
[18] = measured here: relative caspase fold change +Dox/-Dox
[19] = measured here: total cells with miR-34 induction, stronger effect = lower value
[20] = measured here: total cells without miR-34 induction
[21] = MELAS cybrid survival, CellTiter-Glo 48 h, stronger effect = higher value
[22] = Rieske KO mouse fibroblast survival, CellTiter-Glo 72 h

## CCN(C)C(=O)Oc1cccc([C@H](C)N(C)C)c1
[1]
  parasite load remaining: 32.3% (inactive)
  viability: 99%
[2]; at 10 µM
  nuclear beta-catenin stimulation: -0.2% (inactive)
[2]; stimulation, at 2 µM
  nuclear beta-catenin stimulation: 0.4%
[3]
  insulin secretion stimulation: 6.4% (inactive)
[4]
  viability decrease: 5.7% (inactive)
[5]
  tube area decrease: -0.5% (inactive)
[6]
  GLP1 secretion stimulation: 2.5% (inactive)
[7]
  inhibition of viability: 25.9% (inactive)
[8]
  viability decrease (inhibition): 17.2% (inactive)
[9]
  viability decrease (inhibition): 0.2% (inactive)
[10]
  red/green cell ratio (normalised): 1.13 (inactive)
[10]; [15]
  normalised cell number: 1.24
[10]; [16]
  normalised cell number: 1.4
[11]; [17]
  fold change: 0.884 (inactive)
[11]; [18]
  fold change: 1.13
[11]; [19]
  cell count: 10100
[11]; [20]
  cell count: 11400
[12]; [21]
  z-score: -0.629 (inactive) and -0.546 (inactive)
[12]; [22]
  z-score: -0.737 and -0.15

## CC(=O)NCCCS(=O)(=O)O
[2]; at 10 µM
  nuclear beta-catenin stimulation: -1.9% (inactive)
[2]; stimulation, at 2 µM
  nuclear beta-catenin stimulation: -0.8%
[3]
  insulin secretion stimulation: -0.1% (inactive)
[4]
  viability decrease: -7.6% (inactive)
[5]
  tube area decrease: 3.7% (inactive)
[6]
  GLP1 secretion stimulation: -1.3% (inactive)
[7]
  inhibition of viability: 1.8% (inactive)
[8]
  viability decrease (inhibition): 4.2% (inactive)
[9]
  viability decrease (inhibition): -2% (inactive)
[10]
  red/green cell ratio (normalised): 0.97 (inactive)
[10]; [15]
  normalised cell number: 1
[10]; [16]
  normalised cell number: 0.97
[11]; [17]
  fold change: 0.904 (inactive)
[11]; [18]
  fold change: 0.789
[11]; [19]
  cell count: 8720
[11]; [20]
  cell count: 9650
[12]; [21]
  z-score: -0.172 (inactive)
[12]; [22]
  z-score: 0.0861
[13]
  remaining NAD: 10 nM (inactive)

## O=C(O)CN(CCN(CC(=O)O)CC(=O)O)CCN(CC(=O)O)CC(=O)O
[14]
  survival: 5 (inactive)
[1]
  parasite load remaining: 120% (inactive) and 34.8% (inactive)
  viability: 101% and 170%
[2]; at 10 µM
  nuclear beta-catenin stimulation: -0.8% (inactive)
[2]; stimulation, at 2 µM
  nuclear beta-catenin stimulation: -1.5%
[3]
  insulin secretion stimulation: 1.5% (inactive)
[4]
  viability decrease: 79% (active)
[5]
  tube area decrease: -14.3% (inactive)
[6]
  GLP1 secretion stimulation: 0.1% (inactive)
[7]
  inhibition of viability: 53.1% (active)
[8]
  viability decrease (inhibition): 79.5% (active)
[9]
  viability decrease (inhibition): 31.1% (inactive)
[10]
  red/green cell ratio (normalised): 1.45 (inactive)
[10]; [15]
  normalised cell number: 0.48
[10]; [16]
  normalised cell number: 0.7
[11]; [17]
  fold change: 1.07 (inactive) and 0.79 (inactive) and 0.864 (inactive)
[11]; [18]
  fold change: 1.26 and 1.98 and 3.01
[11]; [19]
  cell count: 8980 and 7930 and 10700
[11]; [20]
  cell count: 8380 and 10000 and 12300
[12]; [21]
  z-score: 0.621 (inactive)
[12]; [22]
  z-score: 0.97
[13]
  remaining NAD: 10 nM (inactive)

## CCCN(CCC)CCc1cccc2c1CC(=O)N2
[1]
  parasite load remaining: 55.3% (inactive)
  viability: 102%
[2]; at 10 µM
  nuclear beta-catenin stimulation: 2.8% (inactive)
[2]; stimulation, at 2 µM
  nuclear beta-catenin stimulation: 1.5%
[3]
  insulin secretion stimulation: 2.8% (inactive)
[4]
  viability decrease: 8% (inactive)
[5]
  tube area decrease: -10% (inactive)
[6]
  GLP1 secretion stimulation: 3.9% (inactive)
[7]
  inhibition of viability: 21.3% (inactive)
[8]
  viability decrease (inhibition): 29.8% (inactive)
[9]
  viability decrease (inhibition): 26.9% (inactive)
[10]
  red/green cell ratio (normalised): 1.06 (inactive)
[10]; [15]
  normalised cell number: 0.99
[10]; [16]
  normalised cell number: 1.05
[11]; [17]
  fold change: 0.948 (inactive) and 0.94 (inactive) and 0.88 (inactive)
[11]; [18]
  fold change: 1.29 and 1.47 and 5.03
[11]; [19]
  cell count: 9580 and 9680 and 11700
[11]; [20]
  cell count: 10100 and 10300 and 13300
[12]; [21]
  z-score: 0.118 (inactive) and -0.361 (inactive)
[12]; [22]
  z-score: 0.253 and -0.254
[13]
  remaining NAD: 10 nM (inactive)
